Bioassay records deposited in PubChem BioAssay by Broad Institute.
C diff HTS: blocks growth of Clostridium difficile; 0.25% of 86,000 active; Clostridium difficile clinical isolate growth, OD600, 24 h; stronger effect = lower value; growth activity, negative = inhibition, % at 16 µg/mL (by protocol); AID 1259249;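 active = mean growth activity at or below -80% and every replicate also at or below -80%; inconclusive = mean at or below -80% but some replicate above -80%; inactive = mean growth activity above -80%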;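 note: 0% = DMSO wells and -100% = levofloxacin 16 µg/mL wells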
T cruzi growth-1: inhibitors of T. cruzi proliferation; 5.9% of 77,000 active; T. cruzi beta-gal in NIH3T3, GalScreen luminescence, 90 h; inhibition, % at 8.34 µM;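 active = mean inhibition above about 93%, with at least 55% of replicates each passing it, limit read from the data, passing the limit was not always enough; inconclusive = only one of those two conditions holds; inactive = neither condition holds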
Pf Dd2 inh: blocks growth of Plasmodium falciparum Dd2 parasites | AID 1159554 | P. falciparum Dd2 growth, SYBR Green, 72 h; stronger effect = lower value | activity change, % at 10 µM | 2.3% of 94,000 active; in the data active = activity change below about -80%; inconclusive = no clear call, values can overlap the other calls
T cruzi growth-2: inhibitors of T. cruzi proliferation. shares compounds with T cruzi growth-1. T. cruzi beta-gal in NIH3T3, GalScreen luminescence, 90 h. inhibition, % at 8.35 µM. 72% of 5,600 active. AID 651739;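 active = mean replicate inhibition above about 95% and at least 55% of replicates individually reaching it, limit read from the data; inconclusive = only one of the two criteria is met; inactive = neither criterion is met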
T cruzi growth-3: Trypanosoma cruzi proliferation inhibition | shares compounds with T cruzi growth-1 | T. cruzi beta-gal in NIH3T3, GalScreen luminescence, 90 h | inhibition, % at 2.09 µM | 21% of 5,600 active | AID 651740;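 active = mean inhibition above about 95%, with at least 55% of replicates also reaching it, limit read from the data; inconclusive = meets just one of the two conditions; inactive = meets neither condition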;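 note: plate controls were neutral control median for no effect and positive control median for full effect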
3T3 cytotox: cytotoxicity in mouse NIH/3T3 fibroblasts | shares compounds with T cruzi growth-1 | NIH/3T3 viability, CellTiter-Glo ATP luminescence, 90 h | cytotoxicity (signal decrease), % at 8.35 µM | 14% of 5,600 active | AID 651742;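 active = mean signal decrease across replicates above about 35% based on untreated-well scatter, with enough replicates individually passing, limit read from the data; inconclusive = no rule stated though some were filed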;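 note: 0% = median of neutral control wells and 100% = median of positive control wells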
NIH3T3 tox 2: kills mouse NIH/3T3 fibroblasts | inhibition, % at 24.9 µM | AID 651744 | NIH/3T3 viability, CellTiter-Glo ATP luminescence, 90 h | 56% of 5,600 active | shares compounds with T cruzi growth-1;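 active = mean loss of cell viability signal at or above a set limit, and enough replicates individually reaching it; inconclusive = meets only the mean limit or only the replicate share; inactive = meets neither condition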;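 note: 0% = median of neutral control wells and 100% = median of positive control wells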
Starred values were filed as active, the others as inactive. Sampled rows, rich in hits. Any-hit rate of the full collection: about 6.8%.

`C[C@@H]1CN([C@H](C)CO)C(=O)c2cc(NC(=O)CCC(F)(F)F)ccc2O[C@H]1CN(C)Cc1ccc(-c2ccccc2)cc1` gave C diff HTS -5, T cruzi growth-1 100 and Pf Dd2 inh -60.
Screening COc1ccccc1-c1ccc2c(c1)[C@@H]1[C@@H](CCN1C(=O)C1CCOCC1)[C@H](CO)N2 returned C diff HTS -8, T cruzi growth-1 97*, Pf Dd2 inh -23, T cruzi growth-2 102*, T cruzi growth-3 72, 3T3 cytotox -23 and NIH3T3 tox 2 -30.
Screening C[C@H]1CN([C@@H](C)CO)C(=O)Cc2cc(NC(=O)Nc3ccccc3)ccc2O[C@H]1CN(C)Cc1ccc(C(=O)Nc2ccccc2N)cc1 returned C diff HTS 7 and Pf Dd2 inh -76.
C[C@@H]1CN([C@H](C)CO)C(=O)Cc2cc(NS(=O)(=O)c3cccs3)ccc2O[C@@H]1CN(C)C was read as C diff HTS -3, T cruzi growth-1 21 and Pf Dd2 inh 2.
Screening COC(=O)C[C@H]1CC[C@H]2[C@H](COc3ccc(NS(=O)(=O)c4ccc(F)cc4)cc3C(=O)N2C)O1 returned C diff HTS -8, T cruzi growth-1 97*, Pf Dd2 inh 26, T cruzi growth-2 28, T cruzi growth-3 2, 3T3 cytotox -7 and NIH3T3 tox 2 -3.
C[C@H]1CN([C@@H](C)CO)C(=O)c2cc(NC(=O)CCC(F)(F)F)ccc2O[C@H]1CN(C)S(=O)(=O)c1cccs1 was read as T cruzi growth-1 -104 and Pf Dd2 inh 11.
For C[C@H](CO)N1C[C@H](C)[C@@H](CN(C)S(=O)(=O)c2cn(C)cn2)OCc2ccccc2-c2c(n(C)c3ccccc23)C1=O the results were C diff HTS 3, T cruzi growth-1 107*, Pf Dd2 inh -20, T cruzi growth-2 97*, T cruzi growth-3 4, 3T3 cytotox 27 and NIH3T3 tox 2 99*.
Screening O=C(Nc1ccccc1F)N1CCCCN2[C@H](C1)[C@H](c1ccc(C#Cc3ccccc3)cc1)[C@@H]2CO returned C diff HTS -5, T cruzi growth-1 69 and Pf Dd2 inh -26.
`CC(C)NC(=O)N1CC2(C1)[C@@H](c1ccccc1)[C@H](CO)N2C(=O)C1CCC1` gave C diff HTS 16 and Pf Dd2 inh 43.
`CCCN(C)C[C@@H]1OCCCC[C@@H](C)Oc2ccc(NS(=O)(=O)c3ccc(Cl)cc3)cc2C(=O)N([C@H](C)CO)C[C@@H]1C` gave C diff HTS 0, T cruzi growth-1 -2 and Pf Dd2 inh -61.
`CCCNC(=O)N1CCC2(CC1)CN(C(=O)Nc1ccc(F)cc1)[C@@H](CO)c1[nH]c3cc(OC)ccc3c12` gave C diff HTS 4 and Pf Dd2 inh -54.
`O=C(C[C@@H]1CC[C@@H](NC(=O)c2ccncc2)[C@@H](CO)O1)Nc1ccc(-c2ccccc2)cc1` gave C diff HTS -10 and Pf Dd2 inh -22.
`CN(C)C(=O)c1cccc(-c2ccc([C@@H]3[C@H]4CN(C(=O)CC5CC5)CC(=O)N4[C@H]3CO)cc2)c1` gave C diff HTS 2 and Pf Dd2 inh 11.
Screening C[C@@H]1CN([C@@H](C)CO)C(=O)c2cc(NC(=O)C3CCCCC3)ccc2O[C@@H](C)CCCCO[C@@H]1CN(C)C(=O)Nc1ccc(F)cc1 returned C diff HTS 2, T cruzi growth-1 38 and Pf Dd2 inh -66.
CCCNC(=O)N(C)C[C@H]1Oc2cc(-c3ccccc3F)ccc2S(=O)(=O)N([C@@H](C)CO)C[C@H]1C was read as C diff HTS 0 and Pf Dd2 inh 20.
C[C@@H]1CN([C@H](C)CO)S(=O)(=O)c2ccc(C3=CCCC3)cc2O[C@@H]1CN(C)S(=O)(=O)c1ccc(F)cc1 was read as C diff HTS -1, T cruzi growth-1 122*, Pf Dd2 inh -23, T cruzi growth-2 110*, T cruzi growth-3 40, 3T3 cytotox 20 and NIH3T3 tox 2 32*.
For Cc1ccc(S(=O)(=O)N[C@@H]2CC[C@@H](CC(=O)N3CCC(Cc4ccccc4)CC3)O[C@@H]2CO)cc1 the results were C diff HTS 1, T cruzi growth-1 111*, Pf Dd2 inh -15, T cruzi growth-2 110*, T cruzi growth-3 37, 3T3 cytotox -33 and NIH3T3 tox 2 35*.
C[C@@H]1CN([C@@H](C)CO)C(=O)c2cc(N(C)C)ccc2O[C@@H](C)CCCCO[C@@H]1CN(C)C(=O)NC1CCCCC1 was read as C diff HTS -3, T cruzi growth-1 103*, Pf Dd2 inh 6, T cruzi growth-2 11, T cruzi growth-3 -7, 3T3 cytotox 5 and NIH3T3 tox 2 -19.
Screening CC(C)C#Cc1ccc([C@H]2[C@@H](CO)N3CCCCN(C(=O)NC(C)C)C[C@H]23)cc1 returned C diff HTS -12, T cruzi growth-1 102*, Pf Dd2 inh -3, T cruzi growth-2 111*, T cruzi growth-3 87, 3T3 cytotox 0 and NIH3T3 tox 2 49*.
Screening CCCC#Cc1ccc2c(c1)O[C@@H](CN(C)C(=O)c1ccncc1)[C@H](C)CN([C@@H](C)CO)S2(=O)=O returned C diff HTS 3, T cruzi growth-1 87 and Pf Dd2 inh 23.
For C[C@@H]1CCCCO[C@H](CN(C)C(=O)Nc2cccc3ccccc23)[C@H](C)CN([C@@H](C)CO)C(=O)c2cc(NC(=O)Nc3ccc(C(F)(F)F)cc3)ccc2O1 the results were C diff HTS 6, T cruzi growth-1 109*, Pf Dd2 inh -63, T cruzi growth-2 111*, T cruzi growth-3 113*, 3T3 cytotox 7 and NIH3T3 tox 2 12.
COc1ccc(-c2ccc([C@H]3[C@H](C#N)N(C(=O)NC4CCCCC4)[C@H]3CO)cc2)cc1 was read as C diff HTS -6, T cruzi growth-1 101*, Pf Dd2 inh -24, T cruzi growth-2 102*, T cruzi growth-3 56, 3T3 cytotox 26 and NIH3T3 tox 2 75*.
C[C@@H]1CN([C@H](C)CO)C(=O)Cc2cc(NC(=O)Nc3ccc(F)cc3)ccc2O[C@@H]1CN(C)C(=O)Nc1ccc(C(F)(F)F)cc1 was read as C diff HTS 14, T cruzi growth-1 -13 and Pf Dd2 inh 4.
`CN(C)CC(=O)N[C@@H]1C[C@@H]2O[C@H](CO)CC[C@@H]2O[C@@H]1CCc1ccc(C2=CCCCC2)cc1` gave C diff HTS 10 and Pf Dd2 inh -53.
